Source: PubChem BioAssay (Tox21)
Active and inactive are the calls of the source. The call rests on the fitted dose curve; in most records, active means well fitted curve in the direction sought with a large enough effect in the repeat runs; inconclusive means weak or mixed curves; inactive means flat fitted curve, though single readings scatter.

Test: qHTS assay to test for compound auto fluorescence at 590 nm (red) in HEK293 cells (AID 720679)
Settings: red autofluorescence 540/590 nm; series mostly up to 91.3 µM
Description: National Center for Advancing Translational Sciences [NCATS]
NIH Chemical Genomics Center [NCGC]
U.S. Environmental Protection Agency [EPA]
National Institutes of Environmental Health Sciences [NIEHS]
National Toxicology Program [NTP]
U.S. Food and Drug Administration [FDA]
Compound auto fluorescence often interferes with screening of the compound library against various biological targets and signaling pathways. Some of these compounds may have fluorophoric properties. Such properties may interfere with the assay outputs resulting in false positives and/or negatives. To decrease such complications and ensure the compound activities are relevant in terms of biological response, the Tox21 10K compound library was screened for auto fluorescence.
From the fluorophores used as reporter signals in our screening assays, the auto fluorescence equivalencies of compounds against three fluorophores have been evaluated: Triamterene, Fluorescein and Rose Bengal sodium for blue, green and red fluorescence, respectively. The fluorescence intensities were measured using Excitation/Emission wavelengths at 405/460nm, 485/535nm and 540/590nm for blue, green and red labels, respectively. This assay includes the red fluorescence data.
Tox21 Assay Protocol Summary:
2,000 HEK293 cells in 5 uL of culture medium containing 10% dialyzed FBS per well were dispensed into black wall/clear bottom 1536-well plates using a Multidrop Combi Dispenser (Thermo Scientific). The assay plates were incubated for 4-5 hr at 37C to allow cell attachment to the well bottom, followed by the transfer of 23 nL compound or DMSO vehicle by a pintool work station (Kalypsys, San Diego, CA). After the assay plates were incubated overnight at 37C and 5% CO2, fluorescence intensities in the assay plates were measured by an Envision (PerkinElmer, Shelton, CT) plate reader using three labels for measuring blue, green and red fluorescence at […] 460, 535 and 590nm respectively.
In the case of `CC(=O)CC(C)(C)O`, the outcome is reported as “inactive”.
For `c1ccc(Oc2ccccc2)cc1`, the outcome was “inactive”.
With `CCCCCCCCCCO` the outcome was “inactive”.
With `O=C1C(c2[nH]c3ccccc3c2O)=Nc2ccccc21` the outcome was “inactive”.
In the case of `Brc1ccc(Br)c(Br)c1`, the outcome is reported as “inactive”.
With `COc1ccc([N+](=O)[O-])cc1N` the outcome was “inactive”.
With `CC(C)(C)c1cc(Cc2cc(C(C)(C)C)c(O)c(C(C)(C)C)c2)cc(C(C)(C)C)c1O` the outcome was “inactive”.
In the case of `CCCOC(=O)c1ccccc1`, the outcome is reported as “inactive”.
For `O=C1c2ccccc2CCc2ccccc21`, the outcome was “inactive”.
In the case of `OC1C(O)C(O)C(O)C(O)C1O` (stereo not given), the outcome is reported as “inactive”.
For `O=C(O)c1cc2ccccc2cc1O`, the outcome was “inactive”.
For `CCCCCCCCCCCCCCCC(=O)OC(C)C`, the outcome was “inactive”.
For `COCCCN`, the outcome was “inactive”.
For `CN/C(=C\[N+](=O)[O-])NCCSCc1csc(CN(C)C)n1`, the outcome was “inactive”.
In the case of `CCO[Si](CCC#N)(OCC)OCC`, the outcome is reported as “inactive”.
In the case of `C=CC[N+](C)(C)CC=C`, the outcome is reported as “inactive”.
With `CSc1ccc(Cl)cc1` the outcome was “inactive”.
In the case of `OCc1cccc(Oc2ccccc2)c1`, the outcome is reported as “inactive”.
With `O=C(O)CCCCCCCCC(=O)O` the outcome was “inactive”.
In the case of `Nc1ccc(Cl)c(N)c1`, the outcome is reported as “inactive”.
With `O=[N+]([O-])c1ccc2nc[nH]c2c1` the outcome was “inactive”.
With `CCCCC(C=O)CC` (stereo not given) the outcome was “inactive”.
For `CC(C)(C#N)c1cc(Cn2cncn2)cc(C(C)(C)C#N)c1`, the outcome was “inactive”.
With `CC1(C)S[C@@H]2[C@H](NC(=O)COc3ccccc3)C(=O)N2[C@H]1C(=O)O` the outcome was “inactive”.
In the case of `CCOCCOCCOCCO`, the outcome is reported as “inactive”.
For `COCCOC(=O)c1ccccc1C(=O)OCCOC`, the outcome was “inactive”.
In the case of `O=C(OCC1CCC2OC2C1)C1CCC2OC2C1` (stereo not given), the outcome is reported as “inactive”.
For `NC(=S)NNC(N)=S`, the outcome was “inactive”.
With `CC(=O)OCCOC(C)=O` the outcome was “inactive”.
With `O=C(O)Cn1c(=O)n(Cc2ccc(Br)cc2F)c(=O)c2ccc(Cl)cc21` the outcome was “inactive”.
With `CCCCCCCCCCCCCCCCO` the outcome was “inactive”.
With `CC(=O)OCc1ccco1` the outcome was “inactive”.
With `CCCCCCCO` the outcome was “inactive”.
In the case of `CC(C)OP(=O)(CP(=O)(OC(C)C)OC(C)C)OC(C)C`, the outcome is reported as “inactive”.
With `O=C(O)c1ccc(S(=O)(=O)N(Cl)Cl)cc1` the outcome was “inactive”.
For `CCNc1ccccc1`, the outcome was “inactive”.
With `NCCNCCN` the outcome was “inactive”.
In the case of `C=CCCCCCCCCC(=O)O`, the outcome is reported as “inactive”.
With `CC(CCO)CC(C)(C)C` (stereo not given) the outcome was “inactive”.
For `C=C(C)C(=O)OCC(C)C`, the outcome was “inactive”.
